To fix the notation:
B1: ATACTCCG (ssRNA)
RNA 1: GAGUUCUACAGUCCGACGAUCCCAACAUACUCCGCACCUGGAAUUCUCGGGUGCCAA
RNA 2: UGGAGUGUGACAAUGGUGUUUG
DNA 1: GATCGTCGGACTGTAGAACTC
DNA 2: TTGGCACCCGAGAATTCCA
modifications: constant regions annealed to DNA blockers; guide miR-122 5' phosphate
B2: ACACTTTA (ssRNA)
RNA 1: GAGUUCUACAGUCCGACGAUCCCAACACACUUUACACCUGGAAUUCUCGGGUGCCAA
RNA 2: UGGAGUGUGACAAUGGUGUUUG
DNA 1: GATCGTCGGACTGTAGAACTC
DNA 2: TTGGCACCCGAGAATTCCA
modifications: constant regions annealed to DNA blockers; guide miR-122 5' phosphate
B3: ATGTCTCA (ssRNA)
RNA 1: GAGUUCUACAGUCCGACGAUCCCAACAUGUCUCACACCUGGAAUUCUCGGGUGCCAA
RNA 2: UGGAGUGUGACAAUGGUGUUUG
DNA 1: GATCGTCGGACTGTAGAACTC
DNA 2: TTGGCACCCGAGAATTCCA
modifications: constant regions annealed to DNA blockers; guide miR-122 5' phosphate
B4: ACGCTTCA (ssRNA)
RNA 1: GAGUUCUACAGUCCGACGAUCCCAACACGCUUCACACCUGGAAUUCUCGGGUGCCAA
RNA 2: UGGAGUGUGACAAUGGUGUUUG
DNA 1: GATCGTCGGACTGTAGAACTC
DNA 2: TTGGCACCCGAGAATTCCA
modifications: constant regions annealed to DNA blockers; guide miR-122 5' phosphate
B5: ACACTCCG (ssRNA)
RNA 1: GAGUUCUACAGUCCGACGAUCCCAACACACUCCGCACCUGGAAUUCUCGGGUGCCAA
RNA 2: UGGAGUGUGACAAUGGUGUUUG
DNA 1: GATCGTCGGACTGTAGAACTC
DNA 2: TTGGCACCCGAGAATTCCA
modifications: constant regions annealed to DNA blockers; guide miR-122 5' phosphate
B6: GCACTCCA (ssRNA)
RNA 1: GAGUUCUACAGUCCGACGAUCCCAACGCACUCCACACCUGGAAUUCUCGGGUGCCAA
RNA 2: UGGAGUGUGACAAUGGUGUUUG
DNA 1: GATCGTCGGACTGTAGAACTC
DNA 2: TTGGCACCCGAGAATTCCA
modifications: constant regions annealed to DNA blockers; guide miR-122 5' phosphate
B7: GTACTCCG (ssRNA)
RNA 1: GAGUUCUACAGUCCGACGAUCCCAACGUACUCCGCACCUGGAAUUCUCGGGUGCCAA
RNA 2: UGGAGUGUGACAAUGGUGUUUG
DNA 1: GATCGTCGGACTGTAGAACTC
DNA 2: TTGGCACCCGAGAATTCCA
modifications: constant regions annealed to DNA blockers; guide miR-122 5' phosphate
B8: GCATCTCA (ssRNA)
RNA 1: GAGUUCUACAGUCCGACGAUCCCAACGCAUCUCACACCUGGAAUUCUCGGGUGCCAA
RNA 2: UGGAGUGUGACAAUGGUGUUUG
DNA 1: GATCGTCGGACTGTAGAACTC
DNA 2: TTGGCACCCGAGAATTCCA
modifications: constant regions annealed to DNA blockers; guide miR-122 5' phosphate
B9: ACACCCCA (ssRNA)
RNA 1: GAGUUCUACAGUCCGACGAUCCCAACACACCCCACACCUGGAAUUCUCGGGUGCCAA
RNA 2: UGGAGUGUGACAAUGGUGUUUG
DNA 1: GATCGTCGGACTGTAGAACTC
DNA 2: TTGGCACCCGAGAATTCCA
modifications: constant regions annealed to DNA blockers; guide miR-122 5' phosphate

Here are results for nine molecules from article PMC12529666, “Dysregulation of AGO2-miRNA dynamics underlies the AGO2-associated Lessel–Kreienkamp syndrome”.

AGO2 L192P, sequence (Q9UKV8 whole entry L192P/S387D/S824A/S828D/S831D/S834A): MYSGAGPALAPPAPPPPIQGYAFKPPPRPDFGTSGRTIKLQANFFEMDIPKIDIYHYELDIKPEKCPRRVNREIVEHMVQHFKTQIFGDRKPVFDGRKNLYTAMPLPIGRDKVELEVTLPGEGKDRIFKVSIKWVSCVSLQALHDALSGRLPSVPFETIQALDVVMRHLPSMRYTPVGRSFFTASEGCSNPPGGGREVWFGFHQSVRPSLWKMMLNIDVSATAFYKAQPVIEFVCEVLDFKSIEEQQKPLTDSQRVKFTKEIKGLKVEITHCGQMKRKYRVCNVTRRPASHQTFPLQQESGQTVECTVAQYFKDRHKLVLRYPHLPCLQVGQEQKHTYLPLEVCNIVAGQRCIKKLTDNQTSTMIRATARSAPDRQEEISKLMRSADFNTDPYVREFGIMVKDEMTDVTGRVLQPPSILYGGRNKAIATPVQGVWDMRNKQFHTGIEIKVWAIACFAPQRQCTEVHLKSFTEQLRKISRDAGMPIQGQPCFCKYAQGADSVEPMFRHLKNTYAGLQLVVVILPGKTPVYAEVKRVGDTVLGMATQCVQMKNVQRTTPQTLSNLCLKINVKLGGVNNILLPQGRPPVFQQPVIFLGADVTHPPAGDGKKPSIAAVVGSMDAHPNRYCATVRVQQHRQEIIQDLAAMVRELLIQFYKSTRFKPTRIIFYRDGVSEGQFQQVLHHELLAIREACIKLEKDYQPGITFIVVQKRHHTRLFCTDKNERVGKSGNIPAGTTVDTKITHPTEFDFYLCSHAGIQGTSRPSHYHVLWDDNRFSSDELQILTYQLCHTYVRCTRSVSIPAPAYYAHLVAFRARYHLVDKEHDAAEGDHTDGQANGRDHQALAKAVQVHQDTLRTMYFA
AGO2 WT (phosphosite mutant background), sequence (Q9UKV8 whole entry S387D/S824A/S828D/S831D/S834A): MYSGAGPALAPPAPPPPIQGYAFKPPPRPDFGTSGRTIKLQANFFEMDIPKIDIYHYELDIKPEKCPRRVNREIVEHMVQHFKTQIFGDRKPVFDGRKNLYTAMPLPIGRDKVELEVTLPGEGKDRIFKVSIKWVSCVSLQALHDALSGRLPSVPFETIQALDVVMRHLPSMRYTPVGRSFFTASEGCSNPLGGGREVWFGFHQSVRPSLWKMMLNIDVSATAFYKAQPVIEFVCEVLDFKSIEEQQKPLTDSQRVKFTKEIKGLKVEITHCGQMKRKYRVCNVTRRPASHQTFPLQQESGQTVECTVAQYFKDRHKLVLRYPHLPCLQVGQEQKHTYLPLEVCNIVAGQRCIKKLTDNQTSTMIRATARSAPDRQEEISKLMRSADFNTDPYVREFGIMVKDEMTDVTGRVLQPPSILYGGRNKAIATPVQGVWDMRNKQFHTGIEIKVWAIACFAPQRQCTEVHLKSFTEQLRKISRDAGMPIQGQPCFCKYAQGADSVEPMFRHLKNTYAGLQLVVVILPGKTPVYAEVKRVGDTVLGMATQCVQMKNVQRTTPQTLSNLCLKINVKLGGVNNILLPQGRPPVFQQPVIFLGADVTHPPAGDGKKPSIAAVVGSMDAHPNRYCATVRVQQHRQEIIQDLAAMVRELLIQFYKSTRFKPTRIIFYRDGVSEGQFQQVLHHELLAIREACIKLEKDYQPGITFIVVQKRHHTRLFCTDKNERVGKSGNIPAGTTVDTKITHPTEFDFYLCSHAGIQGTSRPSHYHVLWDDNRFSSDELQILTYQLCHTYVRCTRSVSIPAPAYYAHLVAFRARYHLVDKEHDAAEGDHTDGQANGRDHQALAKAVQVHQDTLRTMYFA
AGO2 A367P, sequence (Q9UKV8 whole entry A367P/S387D/S824A/S828D/S831D/S834A): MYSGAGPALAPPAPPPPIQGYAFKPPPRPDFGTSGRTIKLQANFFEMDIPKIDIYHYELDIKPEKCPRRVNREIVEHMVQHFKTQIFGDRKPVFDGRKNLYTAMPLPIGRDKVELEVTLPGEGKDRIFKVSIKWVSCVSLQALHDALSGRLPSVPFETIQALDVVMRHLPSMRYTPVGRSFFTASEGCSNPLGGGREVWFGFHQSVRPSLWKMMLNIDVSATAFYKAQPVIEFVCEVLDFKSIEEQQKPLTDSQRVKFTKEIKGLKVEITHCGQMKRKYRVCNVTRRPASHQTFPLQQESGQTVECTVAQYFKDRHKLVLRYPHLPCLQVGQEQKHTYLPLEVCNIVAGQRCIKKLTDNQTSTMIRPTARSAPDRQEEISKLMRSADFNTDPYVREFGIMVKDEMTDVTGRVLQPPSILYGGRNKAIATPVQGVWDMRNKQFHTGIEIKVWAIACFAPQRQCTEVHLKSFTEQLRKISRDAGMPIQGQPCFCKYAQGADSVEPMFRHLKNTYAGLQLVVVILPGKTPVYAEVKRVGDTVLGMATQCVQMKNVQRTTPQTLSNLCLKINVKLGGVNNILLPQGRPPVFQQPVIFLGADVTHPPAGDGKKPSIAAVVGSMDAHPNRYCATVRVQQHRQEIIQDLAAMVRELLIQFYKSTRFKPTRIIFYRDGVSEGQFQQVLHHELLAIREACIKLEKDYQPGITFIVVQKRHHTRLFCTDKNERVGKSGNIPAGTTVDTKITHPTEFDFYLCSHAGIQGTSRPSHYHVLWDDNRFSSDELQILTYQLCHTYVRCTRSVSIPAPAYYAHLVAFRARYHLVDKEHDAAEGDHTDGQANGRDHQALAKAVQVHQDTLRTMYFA
AGO2 F182del, sequence (Q9UKV8 other isoform, or with tags, fused parts or gaps S387D;S824A;S828D;S831D;S834A;del182-182): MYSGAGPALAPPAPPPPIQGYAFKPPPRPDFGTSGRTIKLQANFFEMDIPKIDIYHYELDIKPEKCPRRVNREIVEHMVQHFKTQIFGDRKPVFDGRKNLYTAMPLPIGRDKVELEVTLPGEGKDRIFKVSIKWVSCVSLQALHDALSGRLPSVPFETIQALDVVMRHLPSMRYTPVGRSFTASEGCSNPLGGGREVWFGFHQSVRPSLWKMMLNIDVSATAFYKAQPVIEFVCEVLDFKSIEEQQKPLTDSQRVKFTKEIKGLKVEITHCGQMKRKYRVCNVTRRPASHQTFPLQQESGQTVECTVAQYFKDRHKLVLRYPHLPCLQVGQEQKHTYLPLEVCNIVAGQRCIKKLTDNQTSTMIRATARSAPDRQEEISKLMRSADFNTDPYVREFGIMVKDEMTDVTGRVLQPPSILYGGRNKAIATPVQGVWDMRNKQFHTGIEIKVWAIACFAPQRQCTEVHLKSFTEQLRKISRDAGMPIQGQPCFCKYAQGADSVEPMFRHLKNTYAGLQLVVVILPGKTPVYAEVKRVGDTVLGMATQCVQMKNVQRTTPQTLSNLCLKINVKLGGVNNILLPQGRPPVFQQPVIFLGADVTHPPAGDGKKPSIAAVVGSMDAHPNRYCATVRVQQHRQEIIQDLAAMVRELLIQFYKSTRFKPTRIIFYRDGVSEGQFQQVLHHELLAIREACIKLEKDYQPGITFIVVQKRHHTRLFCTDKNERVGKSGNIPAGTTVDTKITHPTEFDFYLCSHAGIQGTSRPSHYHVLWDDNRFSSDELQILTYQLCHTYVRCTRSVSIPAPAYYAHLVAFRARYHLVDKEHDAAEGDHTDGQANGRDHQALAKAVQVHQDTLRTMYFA
AGO2 T357M, sequence (Q9UKV8 whole entry T357M/S387D/S824A/S828D/S831D/S834A): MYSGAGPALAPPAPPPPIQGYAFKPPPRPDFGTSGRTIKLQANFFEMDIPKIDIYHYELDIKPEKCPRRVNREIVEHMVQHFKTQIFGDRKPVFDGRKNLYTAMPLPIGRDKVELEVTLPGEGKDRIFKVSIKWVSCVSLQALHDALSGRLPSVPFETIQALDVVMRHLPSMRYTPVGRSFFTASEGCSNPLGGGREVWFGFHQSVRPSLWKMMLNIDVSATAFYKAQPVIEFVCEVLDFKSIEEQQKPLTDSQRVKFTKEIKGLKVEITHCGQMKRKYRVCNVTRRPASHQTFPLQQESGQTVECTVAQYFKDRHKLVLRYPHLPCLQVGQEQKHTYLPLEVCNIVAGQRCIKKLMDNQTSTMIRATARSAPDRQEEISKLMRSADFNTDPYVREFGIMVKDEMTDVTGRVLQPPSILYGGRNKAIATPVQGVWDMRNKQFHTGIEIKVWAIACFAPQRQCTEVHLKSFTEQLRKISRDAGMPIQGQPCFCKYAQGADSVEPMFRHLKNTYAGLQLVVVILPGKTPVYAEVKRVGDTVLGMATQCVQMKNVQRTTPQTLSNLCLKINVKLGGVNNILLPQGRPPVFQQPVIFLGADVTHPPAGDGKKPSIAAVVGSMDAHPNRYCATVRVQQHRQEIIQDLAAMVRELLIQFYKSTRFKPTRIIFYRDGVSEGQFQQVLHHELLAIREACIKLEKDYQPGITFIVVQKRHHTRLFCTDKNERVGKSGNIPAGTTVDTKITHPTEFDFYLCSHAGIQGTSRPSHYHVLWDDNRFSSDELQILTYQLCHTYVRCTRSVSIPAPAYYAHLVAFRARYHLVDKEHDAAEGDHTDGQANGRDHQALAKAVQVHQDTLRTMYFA

One test concerns the target AGO2 WT (phosphosite mutant background) (Homo sapiens, UniProt Q9UKV8 1-859, S387D;S824A;S828D;S831D;S834A). The test can be described thus: RNA Bind-n-Seq (nitrocellulose filter binding and sequencing); miR-122 guide loaded in AGO2; 60 min incubation; 30 mM Tris pH 8.0, 100 mM potassium acetate, 2 mM magnesium acetate, 0.5 mM TCEP, 0.005% NP-40, 0.01 mg/ml yeast tRNA; 3 nM AGO2-miR-122, 100 nM RNA library; 60; high values mean tight binding. To be noted: protein: recombinant; tags: His6 (N-terminal, pFastBac HTA). In short, it runs like this:
(§1)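 His-tagged AGO2 was expressed in Sf9 insect cells by baculovirus, loaded with a synthetic guide RNA, and purified by Ni-NTA and a biotinylated capture oligo. Bound RNA was extracted, reverse-transcribed, barcode-amplified and Illumina-sequenced. Fold enrichment is each sequence's read fraction divided by its input-library read fraction.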
B1: the binding signal was 0.401 fold enrichment over input.

Regarding B2, the binding signal was 0.133 fold enrichment over input.

On to B3, for which the binding signal is 0.232 fold enrichment over input.

Regarding B4, the binding signal was 0.133 fold enrichment over input.

As to B5, the binding signal is 154 fold enrichment over input.

As to B6, the binding signal was 117 fold enrichment over input.

For B7, the binding signal was 0.327 fold enrichment over input.

Take B8: the binding signal is 0.126 fold enrichment over input.

Turning to B9, the binding signal is 0.238 fold enrichment over input.

The target of a further test is AGO2 L192P (Homo sapiens, UniProt Q9UKV8 1-859, L192P;S387D;S824A;S828D;S831D;S834A). Described as above. The conditions noted are these: protein: recombinant; tags: His6 (N-terminal, pFastBac HTA). The method, boiled down:
as §1
Consider B1, for which the binding signal was 1.86 fold enrichment over input.

With B2, the binding signal is 0.539 fold enrichment over input.

As for B3, the binding signal was 0.674 fold enrichment over input.

With B4, the binding signal is 0.605 fold enrichment over input.

With B5, the binding signal is 99.5 fold enrichment over input.

For B6, the binding signal is 45.2 fold enrichment over input.

Consider B7, for which the binding signal was 0.802 fold enrichment over input.

On to B8, for which the binding signal is 0.567 fold enrichment over input.

On to B9, for which the binding signal was 0.861 fold enrichment over input.

A further test has as its target AGO2 A367P (Homo sapiens, UniProt Q9UKV8 1-859, A367P;S387D;S824A;S828D;S831D;S834A). Described as above. The conditions noted are these: protein: recombinant; tags: His6 (N-terminal, pFastBac HTA). In short, it runs like this:
as §1
Consider B1, for which the binding signal was 2.89 fold enrichment over input.

For the molecule B2, the binding signal is 0.229 fold enrichment over input.

Regarding B3, the binding signal was 0.501 fold enrichment over input.

With B4, the binding signal is 0.327 fold enrichment over input.

Take B5: the binding signal was 140 fold enrichment over input.

As for B6, the binding signal is 66.8 fold enrichment over input.

On to B7, for which the binding signal was 2.33 fold enrichment over input.

With B8, the binding signal was 0.316 fold enrichment over input.

B9: the binding signal is 0.466 fold enrichment over input.

A further test addresses AGO2 T357M (Homo sapiens, UniProt Q9UKV8 1-859, T357M;S387D;S824A;S828D;S831D;S834A). The test is described as above. To be noted: protein: recombinant; tags: His6 (N-terminal, pFastBac HTA). The method, boiled down: as §1
On to B1, for which the binding signal was 0.632 fold enrichment over input.

In the case of B2, the binding signal was 0.707 fold enrichment over input.

Take B3: the binding signal is 0.678 fold enrichment over input.

As for B4, the binding signal was 0.624 fold enrichment over input.

B5: the binding signal is 108 fold enrichment over input.

Turning to B6, the binding signal was 44 fold enrichment over input.

As for B7, the binding signal is 0.519 fold enrichment over input.

Take B8: the binding signal is 0.605 fold enrichment over input.

As to B9, the binding signal was 0.678 fold enrichment over input.

Another test deals with AGO2 F182del (Homo sapiens, UniProt Q9UKV8 1-859, S387D;S824A;S828D;S831D;S834A;del182-182). Described as above. To be noted: protein: recombinant; tags: His6 (N-terminal, pFastBac HTA). The method, boiled down:
as §1
As for B1, the binding signal was 3.65 fold enrichment over input.

As for B2, the binding signal was 0.311 fold enrichment over input.

Turning to B3, the binding signal was 1.79 fold enrichment over input.

With B4, the binding signal is 0.944 fold enrichment over input.

As for B5, the binding signal was 91 fold enrichment over input.

As for B6, the binding signal was 91.6 fold enrichment over input.

For B7, the binding signal was 2.42 fold enrichment over input.

B8: the binding signal is 0.86 fold enrichment over input.

As for B9, the binding signal is 2.15 fold enrichment over input.
